# The panel holds about 79,000 compounds, 15% with a hit somewhere; the sample as a whole holds those more often. The source made the active and inactive calls. No stated cut-off is given here; in the data, active means growth inhibition above about 70%; inactive means the rest. Where a SMILES comes first, the peptide text is derived from it. [ ]: non-standard residue; d: D form. The star is where a group is joined. ξ: configuration not given here. ξPhe(4-NO2) = NC(Cc1ccc([N+](=O)[O-])cc1)C(=O)O; Boc = CC(C)(C)OC(=O)*; OBn = c1ccc(CO*)cc1
# Assay: NCI Yeast Anticancer Drug Screen. Data for the cln2 rad14 strain (AID 165);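 further: 0% = growth equal to vehicle treated cultures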
# Settings: S. cerevisiae cln2 rad14 strain, at 50.0 µM, stronger effect = higher value
# Method: Growth inhibition of yeast strains with defined genetic alterations is measured as a screen for potential anti-cancer activity. Selected strains with alterations in DNA damage repair or cell cycle control were exposed to compounds and growth inhibition was measured relative to vehicle treated controls. The strain used in this assay is cln2 rad14
row,SMILES,growth inhibition
1,Cc1cc(-c2ccccc2)cc(C[n+]2ccccc2)[n+]1-c1ccccn1,-3.8% (inactive)
2,O=C(Nc1cc(Cl)ccc1Cl)C(=O)C(c1cnc2ccccc2n1)[N+](=O)[O-] (stereo not given),36.1% (inactive)
3,COc1cc(NS(=O)(=O)c2ccccc2)c2nc3ccc(Cl)cc3nc2c1,3.3% (inactive)
4,CC(=O)OC/C=C1/CC[C@H]2[C@@H]3CCC4=CC(=O)CC[C@]4(C)[C@H]3[C@@H](O)C[C@]12C,-31.4% (inactive)
5,NC1=Nc2ccccc2Sc2nnc(-c3ccc(Cl)cc3)n21,-3.3% (inactive)
6,CN(C)CCCC1c2ccccc2Oc2ccc(C(F)(F)F)cc21 (stereo not given),-25.1% (inactive)
7,CCCCN1C(=O)CC2[C@@H]3CCc4cc(OC)ccc4C3CC[C@]2(C)C1=O (stereo not given in full),26.6% (inactive)
8,CC(=O)NC(=O)CCc1ccccc1,-26.1% (inactive)
9,CCc1ccccc1OCC1CO1 (stereo not given),2.2% (inactive)
10,Nc1nnnn1CCc1ccccc1,-10.8% (inactive)
11,Cc1[nH]c(=O)[nH]c(=O)c1NC=O,14.6% (inactive)
12,CCOc1ccc(NS(=O)(=O)c2ccc(F)cc2)cc1,-6.2% (inactive)
13,C=Cc1cccc([N+](=O)[O-])c1,16.5% (inactive)
14,COc1ccccc1NC(=O)CC(=O)N/N=C/c1ccc(N(CCC#N)S(=O)(=O)c2ccccc2)cc1,10.4% (inactive)
15,CS(=O)(=O)C(C#N)S(C)(=O)=O,-19.2% (inactive)
16,O=S(=O)(O)c1cc2cc(S(=O)(=O)O)c(O)cc2cc1O,3.55% (inactive)
17,O=S1(=O)c2ccccc2N2CCCc3cc(Cl)cc1c32,-3.35% (inactive)
18,O=C1CN(N2C(=O)CSC2C23CC4CC(CC(C4)C2)C3)C(=O)CN1c1ccccc1 (stereo not given),24.8% (inactive)
19,C=C=CON1CCCCC1,-5% (inactive)
20,O=C(NNC(=O)c1ccccc1F)c1ccc2ccccc2c1,-2.5% (inactive)

row,SMILES,growth inhibition
1,COC(=O)c1cc(C)c(C)c2c1NC(=O)CNC2=O,19.8% (inactive)
2,CCC(C(C)=O)C(C)C (stereo not given),7.2% (inactive)
3,ClC1CC/C=C\CC/C=C/CCC1Cl (stereo not given),32% (inactive)
4,CC(=O)NNc1ccc(C(=O)O)cc1,-13.4% (inactive)
5,O=[N+]([O-])c1cccc(-c2oc(C=Nc3ccccc3)c([N+](=O)[O-])c2-c2cccc([N+](=O)[O-])c2)c1,14.4% (inactive)
6,BrC1C2=C(c3ccccc31)C(Br)c1ccccc12 (stereo not given),28.8% (inactive)
7,O=C(O)CCC12CCC(=O)C=C1NC(=O)CC2 (stereo not given),-1.65% (inactive)
8,CS(=O)(=O)Nc1nc2ccccc2c(=O)o1,-39.7% (inactive)
9,Cc1ccccc1NC(=S)NN,16.6% (inactive)
10,C=CCc1ccc(O)c(OC)c1,9.7% (inactive)
11,O=C(c1no[n+]([O-])c1C(=O)c1csc2ccccc12)c1csc2ccccc12,-39.9% (inactive)
12,N#Cc1ccc(OCCCCCOc2ccc([N+](=O)[O-])cc2)cc1,12.8% (inactive)
13,COc1ccc(Nc2cc(N)nc(N)n2)c(=S)[nH]1,1.75% (inactive)
14,c1ccc2c(c1)NC(C1OC3CCCN3C1C1Nc3ccccc3S1)S2 (stereo not given),-1.5% (inactive)
15,CC(/C=N/N(C)C)=N\N(C)C,-60.4% (inactive)
16,CCOc1nc(N)nc(C)c1N=Nc1ccccc1C,-12.5% (inactive)
17,CCOC(=O)C(OC(C)=O)(C(=O)OCC)C(O)c1cccnc1 (stereo not given),-37.5% (inactive)
18,Cn1c(N)c(NC(=O)CC#N)c(=O)n(C)c1=O,21% (inactive)
19,NC(CSSCC(N)=NCC12CC3CC(CC(C3)C1)C2)=NCC12CC3CC(CC(C3)C1)C2,97.4% (active)
20,CC(C)(C)OC(=O)NC(Cc1ccc([N+](=O)[O-])cc1)C(=O)NCC(=O)OCc1ccccc1 (stereo not given) (Boc-[ξPhe(4-NO2)]-Gly-OBn),32.5% (inactive)

# From PubChem BioAssay (NCI)
